Among the data in PubChem BioAssay (NCI) are growth values, retold here.

Among the test systems are HCT-15 colon; HT29 colon; SNB-75 CNS; SNB-19 CNS; U251 CNS; PC-3 prostate; SK-MEL-5 melanoma; UACC-62 melanoma; LOX IMVI melanoma; SK-MEL-28 melanoma; SK-MEL-2 melanoma; EKVX NSCLC; SN12C renal; UO-31 renal; TK-10 renal; ACHN renal; CAKI-1 renal; CCRF-CEM leukemia; MOLT-4 leukemia.
Holding throughout (assay): NCI-60 one-dose screen, 48 h (100 = growth as untreated, 0 = no growth, -100 = all killed)
Conditions in all cases: 10 µM unless noted

The panel holds about 83,000 compounds, 20% with a hit somewhere; the sample as a whole holds those more often.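 Negative percent growth values reflect cell death: -40 means 40% of the cells present at the start died, and -100 means all died.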 Values without a mark were called inactive. The source made the active and inactive calls. Rule for the calls: active = growth percent below 10; inactive = the rest.

For the compound `S=c1cc(S)c2cc(Br)ccc2[nH]1`, the growth is 99.8% in the test on HCT-15 colon; 96.9% with HT29 colon; 105% with SNB-75 CNS; 94.1% in the test on SNB-19 CNS; 98.3% in the test with U251 CNS; 78.8% in the test with PC-3 prostate. In addition, the growth in the test with SK-MEL-5 melanoma is 89%; in the test with UACC-62 melanoma, 83.4%; in the test with LOX IMVI melanoma, 95.9%; with SK-MEL-28 melanoma, 98%; in the test with SK-MEL-2 melanoma, 93.9%; with EKVX NSCLC, 105%. Also, the growth in the test on SN12C renal was 98.8%; with UO-31 renal it was 86.8%; in the test on TK-10 renal, 125%; with ACHN renal, 90.4%; in the test on CAKI-1 renal, 101%; in the test on CCRF-CEM leukemia it was 100%. Besides, in the test with MOLT-4 leukemia, the growth is 98.7%.

`CCOC(=O)CSc1nc2ccccc2c(=O)n1Cc1ccc(S(N)(=O)=O)cc1`: the growth in the test with HCT-15 colon is 100%; in the test on HT29 colon, 105%; in the test on SNB-75 CNS it was 85.8%; in the test with SNB-19 CNS, 99.2%; in the test on U251 CNS, 97.5%; in the test with PC-3 prostate, 91.7%. Besides, the growth with SK-MEL-5 melanoma is 100%; in the test on UACC-62 melanoma, 94.4%; with LOX IMVI melanoma, 95.9%; with SK-MEL-28 melanoma, 104%; with SK-MEL-2 melanoma, 111%; in the test with EKVX NSCLC, 97.1%. Also, the growth in the test with SN12C renal is 99.5%; with UO-31 renal, 84.3%; in the test with TK-10 renal, 98.7%; in the test on ACHN renal it was 102%; in the test with CAKI-1 renal, 91.3%; with CCRF-CEM leukemia, 97.1%. Besides, the growth with MOLT-4 leukemia was 104%.

`CN(C)CC(O)c1ccc(/C=C/c2ccc(Cl)cc2)cc1` (configuration not stated): the growth in the test with HCT-15 colon was -51.7% (active); in the test with HT29 colon, -69.5% (active); with SNB-75 CNS, -24.8% (active); with SNB-19 CNS it was 32.1%; with U251 CNS, -94% (active); in the test with PC-3 prostate, -30.3% (active). Besides, the growth in the test with SK-MEL-5 melanoma was -91.5% (active); with UACC-62 melanoma, -79% (active); in the test with LOX IMVI melanoma, -54.2% (active); with SK-MEL-28 melanoma, -88.2% (active); in the test with SK-MEL-2 melanoma it was -63.9% (active); with EKVX NSCLC it was 29.7%. For the same compound, the growth was -12.3% (active) in the test with SN12C renal; -67.2% (active) in the test with UO-31 renal; -91.5% (active) in the test with TK-10 renal; -50.1% (active) in the test with ACHN renal; -46.1% (active) in the test on CAKI-1 renal; -43.8% (active) with CCRF-CEM leukemia. For the same compound, the growth with MOLT-4 leukemia was -29.7% (active).

For the compound `CNC(=O)c1cccc(Cn2nc(C)c(NC(=O)c3ccc(COc4ccc(C(F)(F)F)cc4C)cc3)c2C)c1`, the growth with HCT-15 colon is 55%; with HT29 colon, 44.4%; in the test on SNB-75 CNS, 82.2%; with SNB-19 CNS, 46.8%; with U251 CNS it was 44.4%; in the test with PC-3 prostate it was 40.1%. For the same compound, the growth was -16.8% (active) with SK-MEL-5 melanoma; 57% in the test with UACC-62 melanoma; 58% with LOX IMVI melanoma; 63.9% in the test on SK-MEL-28 melanoma; 48.9% with SK-MEL-2 melanoma; 34% with EKVX NSCLC. Besides, the growth with SN12C renal is 56.6%; in the test with UO-31 renal, 47.3%; in the test on TK-10 renal, 55.5%; with ACHN renal, 47.2%; in the test with CAKI-1 renal it was 47%; in the test with CCRF-CEM leukemia, 54.4%. Also, the growth with MOLT-4 leukemia is 18%.

For the compound `COc1ccc(C(=O)CSc2nc(-c3cc(OC)ccc3OC)cc(-c3ccc(Cl)cc3)c2C#N)cc1`, the growth with HCT-15 colon was 62.7%; in the test on HT29 colon, 48.3%; with SNB-75 CNS, 30.9%; in the test on SNB-19 CNS it was 40.3%; in the test with U251 CNS it was 35.7%; with PC-3 prostate, 56.8%. Also, the growth in the test on SK-MEL-5 melanoma was 36.6%; in the test on UACC-62 melanoma it was 16.8%; in the test with LOX IMVI melanoma it was 68.5%; with SK-MEL-28 melanoma, 32.1%; in the test with SK-MEL-2 melanoma, 70.8%; with EKVX NSCLC, 79.7%. The growth is 42.6% in the test on SN12C renal; 45.9% with UO-31 renal; 61.9% in the test with TK-10 renal; 31% with ACHN renal; 64.9% in the test with CAKI-1 renal; 98.2% in the test with CCRF-CEM leukemia. The growth with MOLT-4 leukemia was 94.3%.

For the compound `CN1CCN(C(=O)[C@]23CCC(C)(C)C[C@H]2C2=CC[C@@H]4[C@@]5(C)C/C(=C/c6ccncc6)C(=O)C(C)(C)[C@@H]5CC[C@@]4(C)[C@]2(C)CC3)CC1`, the growth in the test on HCT-15 colon is 36.3%; in the test with HT29 colon it was 5.24% (active); with SNB-75 CNS, 85.2%; in the test on SNB-19 CNS, 61.2%; in the test with U251 CNS, 44.8%; in the test on PC-3 prostate, 19.5%. For the same compound, the growth was 54.3% in the test on SK-MEL-5 melanoma; 61% in the test on UACC-62 melanoma; 40.2% with LOX IMVI melanoma; 74.7% with SK-MEL-28 melanoma; 78.2% in the test on SK-MEL-2 melanoma; 80.2% in the test on EKVX NSCLC. Besides, the growth is 49.9% in the test on SN12C renal; 37.3% in the test with UO-31 renal; 77.1% with TK-10 renal; 65.1% in the test on ACHN renal; 75.4% with CAKI-1 renal; 19.7% in the test with CCRF-CEM leukemia. The growth in the test on MOLT-4 leukemia was 2.92% (active).

Consider `C#CCNC(=O)[C@H](Cc1ccccc1)NC(=O)[C@]12CC[C@@H](C(=C)C)[C@@H]1[C@H]1CC[C@@H]3[C@@]4(C)CCC(=O)C(C)(C)[C@@H]4CC[C@@]3(C)[C@]1(C)CC2`, for which the growth with HCT-15 colon is 70.7%; in the test with HT29 colon it was 52.9%; in the test on SNB-75 CNS, 99.2%; with SNB-19 CNS, 82.6%; in the test on U251 CNS, 69.1%; in the test with PC-3 prostate, 33%. The growth in the test with SK-MEL-5 melanoma is 78.2%; with UACC-62 melanoma, 59.5%; in the test on LOX IMVI melanoma, 75.4%; in the test with SK-MEL-28 melanoma it was 98.1%; in the test with SK-MEL-2 melanoma, 86.8%; with EKVX NSCLC, 79%. Further, the growth is 76% with SN12C renal; 54% in the test on UO-31 renal; 65.3% in the test on TK-10 renal; 75.7% in the test with ACHN renal; 55.4% in the test with CAKI-1 renal; 65.1% with CCRF-CEM leukemia. The growth in the test with MOLT-4 leukemia is 46.3%.

As for `NC1[C@H](c2c[nH]c3ccccc23)c2c([nH]c3ccccc23)[C@H]1c1c[nH]c2ccccc12` (some centres not stated), the growth was 84.8% with HCT-15 colon; 97.6% in the test on HT29 colon; 97.2% in the test on SNB-75 CNS; 95.2% with SNB-19 CNS; 100% with U251 CNS; 78.3% with PC-3 prostate. Besides, the growth with SK-MEL-5 melanoma was 85.2%; in the test with UACC-62 melanoma, 72.5%; in the test with LOX IMVI melanoma, 90.1%; in the test on SK-MEL-28 melanoma, 103%; in the test on SK-MEL-2 melanoma, 98.2%; with EKVX NSCLC it was 85.1%. Moreover, the growth was 88.9% with SN12C renal; 80.2% in the test with UO-31 renal; 119% in the test on TK-10 renal; 88% in the test on ACHN renal; 84.8% in the test with CAKI-1 renal; 94.5% in the test with CCRF-CEM leukemia. Further, the growth in the test on MOLT-4 leukemia is 80.6%.
